Test results: PMC4336329 (PLoS ONE, 2015)
Screen size: about 310,000 compounds; about 14,000 (4.5%) showed an effect of 50% or more. Effects have a minus sign here. Shown is part of a subset that was picked to be rich in strong results.

Target: human ether-à-go-go-related gene (hERG) potassium channel (human, UniProt Q12809)
Assay: primary screen, population patch clamp on CHO cells stably expressing hERG; higher = less effect of the substance
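Also: peak tail current of the secondary pulse compared with the same well before compound.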

human ether-à-go-go-related gene (hERG) potassium channel, sequence (Q12809 whole entry, looked up): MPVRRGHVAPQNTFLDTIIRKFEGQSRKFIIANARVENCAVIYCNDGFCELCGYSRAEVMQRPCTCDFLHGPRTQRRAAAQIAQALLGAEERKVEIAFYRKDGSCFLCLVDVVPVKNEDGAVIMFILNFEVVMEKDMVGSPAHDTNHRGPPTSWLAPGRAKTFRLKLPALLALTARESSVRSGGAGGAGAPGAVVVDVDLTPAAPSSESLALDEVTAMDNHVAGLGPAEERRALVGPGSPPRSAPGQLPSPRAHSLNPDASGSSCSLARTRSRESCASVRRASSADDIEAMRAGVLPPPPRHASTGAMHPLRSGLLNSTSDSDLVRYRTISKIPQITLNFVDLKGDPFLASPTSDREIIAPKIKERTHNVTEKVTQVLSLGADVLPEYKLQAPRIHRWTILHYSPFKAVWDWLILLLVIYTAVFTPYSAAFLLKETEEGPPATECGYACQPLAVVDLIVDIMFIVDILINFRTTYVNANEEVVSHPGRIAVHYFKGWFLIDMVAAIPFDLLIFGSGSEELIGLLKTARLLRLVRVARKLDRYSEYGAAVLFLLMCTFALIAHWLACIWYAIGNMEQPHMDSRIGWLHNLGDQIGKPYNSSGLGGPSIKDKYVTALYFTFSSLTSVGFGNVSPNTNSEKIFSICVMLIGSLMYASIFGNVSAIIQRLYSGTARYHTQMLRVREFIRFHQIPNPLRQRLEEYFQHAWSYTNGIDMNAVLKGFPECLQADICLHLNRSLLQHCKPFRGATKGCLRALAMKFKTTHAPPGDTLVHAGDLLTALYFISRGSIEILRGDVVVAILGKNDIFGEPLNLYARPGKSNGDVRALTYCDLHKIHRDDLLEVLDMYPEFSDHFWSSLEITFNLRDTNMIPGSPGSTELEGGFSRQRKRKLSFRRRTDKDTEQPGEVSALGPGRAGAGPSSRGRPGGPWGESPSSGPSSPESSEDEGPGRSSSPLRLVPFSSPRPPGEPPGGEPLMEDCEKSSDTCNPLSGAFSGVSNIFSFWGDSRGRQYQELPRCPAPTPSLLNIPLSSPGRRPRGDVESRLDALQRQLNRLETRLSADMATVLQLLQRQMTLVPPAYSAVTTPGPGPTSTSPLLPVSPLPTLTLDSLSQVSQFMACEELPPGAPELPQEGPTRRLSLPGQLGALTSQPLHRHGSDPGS

| Compound | hERG current change (%, negative = inhibition) at 10uM |
| --- | --- |
| CCc1cc(=O)oc2cc(C)cc(OCC(=O)NCC3CCC(C(=O)O)CC3)c12 (stereo not shown) | 4.34% |
| COc1ccc(Br)cc1CNCCc1ccc2c(c1)OCO2 | -60.7% |
| COc1cccc(N2CCN(CC(=O)Nc3ccccc3C(=O)NCCc3ccccc3)CC2)c1 | 89.9% |
| C/C(=N\NC(=O)c1cccs1)C(C)(C)C | 5.21% |
| C1CCN(c2nc(N3CCCCC3)nc(N3CCNCC3)n2)CC1 | -7.81% |
| CCOC(=O)c1cnc2ccccc2c1Nc1cccc(C(=O)O)c1.Cl | 15.3% |
| O=C(Nc1ccc(C(=O)N2CCN(c3ccc(F)cc3)CC2)cc1)C1=CSCCO1 | -38.1% |
| CCOC(=O)c1ccc(N=c2sc(C(=O)OC)cc(=O)n2Cc2ccco2)cc1 | 13.7% |
| COc1ccc(-n2ccnc2SCC(=O)NCc2ccc3c(c2)OCO3)cc1 | -7.81% |
| O=C(N/N=C/c1cccc(Br)c1)c1ccc(Cn2cc(Br)cn2)o1 | -40.9% |
| CCN(CC)c1nc2ccccc2n2cnnc12 | -16.4% |
| O=C(Nc1cccc(F)c1)NC1CCN(Cc2ccccc2)CC1 | -56.4% |
| Clc1cccc(CN2CCN(c3nc4nonc4nc3NC3CC3)CC2)c1 | -65.4% |
| COc1ccc(NC(=S)N2CCCC(c3nc4ccc(C)cc4[nH]3)C2)cc1 (stereo not shown) | -10.5% |
| CCc1ccc2nc(N(CCN(C)C)C(=O)c3ccc4ccccc4c3)sc2c1.Cl | 0.369% |
| COc1ccc(C(=O)NCC(=O)OCC(=O)NC(=O)c2ccc(C(C)(C)C)cc2)cc1OC | -23.7% |
| COc1ccc(CCN(C)C(=O)C2CCCN(Cc3ccc(OC)c(OC)c3)C2)cc1OC.O=C(O)C(=O)O (stereo not shown) | -3.31% |
| Cc1cc(=O)oc2cc(OC(C)C(=O)NCCCn3ccnc3)ccc12 (stereo not shown) | 9.44% |
| CCc1nc(SCC(=O)NCc2ccco2)c2c(=O)n(C)c(=O)n(C)c2n1 | -0.832% |
| CCC(NC(=O)CNC(=O)CNC(=O)c1ccc(Cl)cc1Cl)c1ccc(C)cc1 (stereo not shown) | 22.2% |
| O=C(Cc1ccc([N+](=O)[O-])cc1)N1CCCCCC1 | -21.9% |
| CCCc1nc(SCc2ccccn2)c2c(=O)n(C)c(=O)n(C)c2n1 | -59.1% |

| Compound | hERG current change (%, negative = inhibition) at 10uM |
| --- | --- |
| O=[N+]([O-])c1ccc(Nc2ccc(Cl)cc2)nc1 | 21.7% |
| Cc1cc(OC(C)C)nc(NCc2ccccc2)n1 | -3.54% |
| CNCCc1ccc(OC)c(OC)c1 | 19.4% |
| CS(=O)(=O)c1cccc(C(=O)NCc2ccccc2)c1 | -0.394% |
| Nc1nc(NC(=O)c2ccccc2)nn1-c1ccccc1 | -70.9% |
| COc1ccc(CCNC(=O)CCCCC(=O)NCCc2ccc(OC)c(OC)c2)cc1OC | 4.7% |
| CCc1ccc(CNC(=O)C2CCCN(c3nn4c(=O)cc(C)nc4s3)C2)cc1 (stereo not shown) | -36.2% |
| Cc1cc2n(n1)C(c1sccc1C)Nc1ccccc1-2 (stereo not shown) | -15.9% |
| Cl.O=C(c1ccc(Cl)c(S(=O)(=O)N2CCCCCC2)c1)N1CCN(CCO)CC1 | -34.4% |
| O=C(c1c[nH]c2ccccc12)N1CCOCC1 | 8.48% |
| COc1cccc(-c2nc(-c3ccccn3)no2)c1OC | 0.968% |
| CC(C)(C)OC(=O)N1CCC(c2cc(-c3cccs3)n[nH]2)CC1 | -1.2% |
| O=C(COC(=O)Cc1ccc(-c2ccccc2)cc1)NCc1ccccc1 | 20.8% |
| CSc1ccc(CN2CCC(Oc3cccc(C(=O)N4CCCC4)c3)CC2)cc1 | -60.7% |
| O=C(c1ccc(Br)cc1)N1CCC(C(=O)N2CCN(c3ccccc3)CC2)CC1 | -68.5% |
| Cc1ccc(CNC(=O)C2CC(c3cc(C(F)(F)F)cc(C(F)(F)F)c3)=NO2)o1 (stereo not shown) | -12.1% |
| CS(=O)(=O)N(CC(=O)N1CCOCC1)c1cccc([N+](=O)[O-])c1 | 6.28% |
| COc1ccc(C(=O)Nc2ccnn2C2CCN(Cc3ccncc3)CC2)cc1 | -8.86% |
| Cc1ccc(S(=O)(=O)N(C)C)cc1NC(=O)c1ccncc1 | 4.33% |
| CC1CCN(CCc2nc3cc(NC(=O)COc4ccccc4)ccc3n2C)CC1 | -68.4% |
| COc1ccc(C(=O)N2CCCN(C)CC2)c(OC)c1 | -5.24% |
| COc1cc(/C=N/Nc2nc(N3CCCC3)nc(N3CCCC3)n2)ccc1O | -37.7% |

| Compound | hERG current change (%, negative = inhibition) at 10uM |
| --- | --- |
| O=C(CN1C(=O)COc2ccc(S(=O)(=O)N3CCCC3)cc21)N1CCCC1 | 9.85% |
| CC(C)Nc1ccc(Nc2ccnc3cc4ccccc4cc23)cc1 | -72.7% |
| COc1ccc2nc(-c3ccccc3)[nH]c2c1 | -1.4% |
| O/N=C/c1cn(-c2ccccc2)nc1-c1cccnc1 | -31.6% |
| COc1ccc(Cn2c(=O)[nH]c3cc(C(=O)N4CCN(c5ccccc5)CC4)ccc3c2=O)cc1 | 9.23% |
| CCOc1ccc2[nH]c3c(N4CCN(c5ccccn5)CC4)ncnc3c2c1 | -59.4% |
| CCCCN(Cc1ccccc1)C1CCN(CCc2ccccc2)CC1 | -72.2% |
| O=C(CN(C(=O)CCC(=O)Nc1nccs1)c1ccc(F)cc1)NCc1ccc(F)cc1 | 16.8% |
| O=C(C1=C[C@H](c2coc3ccccc3c2=O)C[C@H](OCc2ccc(CO)cc2)O1)N1CCN(Cc2ccccc2)CC1 | -61.7% |
| O=C(NCc1ccco1)c1ccc(COCC(F)(F)C(F)F)cc1 | -13.6% |
| CSc1cccc(NC(=S)N2CCC(N(C)C3CCCCC3C)CC2)c1 (stereo not shown) | -58.2% |
| COc1ccc(C(=O)NC(=S)Nc2ccc3[nH]c(=O)[nH]c3c2)cc1 | 15.5% |
| COc1cccc(CNC(=O)CCC2CCCN(C(=O)c3ccoc3)C2)c1 (stereo not shown) | 24.9% |
| C=CCn1c(=O)/c(=C/c2ccc(O)cc2)s/c1=C(/C#N)c1nnc2n1CCCCC2 | -16.6% |
| O=C(NNC(=S)NC(=O)c1ccccc1)c1ccc(O)cc1 | 24.7% |
| Cc1c(C(O)CN2CCC(C(N)=O)CC2)c2ccccc2n1C (stereo not shown) | -3.73% |
| CCN1CCN(c2ccc(NC(=O)COc3ccccc3Cl)cc2)CC1 | -40.7% |
| CSc1nnc(SCC(=O)N(C)c2c(N)n(Cc3ccccc3)c(=O)[nH]c2=O)s1 | 5.79% |
| COc1ccc2[nH]cc(CCNC(=O)c3ccco3)c2c1 | 12.3% |
| O=C(Nc1ccccc1C(=O)O)c1ccccc1 | 8.69% |
